# Compound activity deposited in PubChem by several laboratories.
# Compounds with a hit are over-represented: about 2.3% of the library has one in this group of screens.
# Jurkat NFkB inh: lowers PMA/ionomycin-induced NF-kB signal in Jurkat cells; AID 435003; 0.53% of 330,000 active; inhibition, % at 4 µM; PMA/ionomycin-induced NF-kB luciferase reporter, luminescence; in the data active means inhibition above about 50%
# H9c2 TAG inh: inhibitors of triacylglycerol accumulation. H9c2 cells, Nile Red lipid (TAG) fluorescence; cells loaded with 200 µM oleic acid. 0.66% of 230,000 active. inhibition, % at 12.5 µM. AID 651582;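 active means pattern-corrected inhibition of lipid staining of at least 50% with the nuclear-stain viability signal not falling by more than 50%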;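 further: 0% = DMSO wells and 100% = triacsin C control wells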
# Gli-Sufu block: antagonists of Gli-Sufu signaling | Sufu-KO-LIGHT fibroblasts, Gli luciferase reporter luminescence | inhibition, % at 5 µM | 0.74% of 340,000 active | AID 588413;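 active means inhibition above about 55%, limit read from the data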;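 further: 0% = DMSO-treated cells and 100% = wells with medium but no cells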
# 697 NFkB inh: inhibitors of the PMA/ionomycin-induced NF-kB reporter in 697 B cells | 697 B-cell NF-kB luciferase reporter, 16 h | inhibition, % at 4 µM | 0.33% of 330,000 active | AID 435022; in the data active means inhibition above about 35%
# Shn3 inh set2: Schnurri-3 reporter inhibition in Clone20 osteoblasts; Clone20 osteoblast Shn3 3'UTR firefly luciferase, 24 h; inhibition, % at 12.5 µM; 0.52% of 360,000 active; AID 588674;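 active means mean inhibition of at least 75% with every replicate also reaching 75%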;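 further: 0% = median of neutral control wells and 100% = pilot-screen positive control compound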
# aSyn 5UTR inh: 5' untranslated region of α-synuclein, MLPCN primary screen; alpha-synuclein 5'UTR reporter, inhibitor activity; 0.82% of 300,000 active; AID 1813; inhibition, % (tested at 7.5 µM); in the data active means inhibition above about 60%;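 further: H4 neuroglioblastoma cells stably carrying SNCA 5'UTR luciferase fusion; 0% = DMSO wells and 100% = positive control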
# H9c2 TAG conf: triacylglycerol accumulation inhibition, confirmation. inhibition, % at 12.5 µM. AID 651629. H9c2 lipid accumulation, Nile Red fluorescence; cells loaded with 200 µM oleic acid. 71% of 990 active. shares compounds with H9c2 TAG inh;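 active means mean inhibition across replicates of 40% or more; inactive means mean inhibition below 40%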;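 further: plate controls were DMSO only wells for no effect and Triacsin C treated wells for full effect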
# Numbers without * were called inactive; · = no result shown.
SMILES,Jurkat NFkB inh,H9c2 TAG inh,Gli-Sufu block,697 NFkB inh,Shn3 inh set2,aSyn 5UTR inh,H9c2 TAG conf
CC(=O)c1cccc(NC(=O)CSc2nc3ccccc3c(=O)n2CCCN2CCOCC2)c1,10,10,4,1,6,·,·
COC(=O)c1cc(C(=O)N2CCN(c3cccc(Cl)c3)CC2)cc([N+](=O)[O-])c1,49,63*,17,-6,9,38,56*
COc1ccc(C(=O)Nc2ccc3oc(-c4cccc(F)c4)nc3c2)cc1OC,-2,19,4,-7,16,1,·
Cc1cccc2c(N=Nc3ccc(S(=O)(=O)Nc4ccc(Cl)cc4)cc3[N+](=O)[O-])c(O)[nH]c12,-4,54*,19,-5,6,20,51*
CCCOC(=O)C[N+](C)(C)CCOC1CC2CCC1(C)C2(C)C (stereo not drawn),-7,-14,42,-15,34,-4,·
COC(=O)c1nnn(CC(=O)Nc2cc(Cl)ccc2C)c1C(=O)OC,-3,-11,-22,-6,7,-9,·
CCN(CC)C(=O)[C@H]1C[C@H](CC(=O)NCCCn2ccnc2)C(=O)N2CCc3c([nH]c4cc(CCC(=O)N(C)C)ccc34)[C@]12C,·,53*,-8,-20,-3,·,-10
O=C(N/N=C/c1cccc([N+](=O)[O-])c1)c1cnccn1,-2,·,3,-16,-20,-6,·
COc1ccc(Cl)cc1-c1cc(C(=O)NCC2CCCCC2)[nH]n1,·,53*,·,·,-4,·,-6
COc1ccccc1[C@H]1C(c2ccccc2)=NN(c2ccccc2)[C@@H]1CO,·,2,7,1,-6,·,·
CCOC(=O)c1sc(NC(=O)Nc2ccc(Cl)cc2)cc1C,-22,-15,-18,-22,38,-135,·
O=C(/C=C/c1ccccc1Br)c1ccc2c(c1)OCO2,-22,·,16,-34,10,-7,·
O=C(Nc1ccccc1N1CCCCC1)c1ncoc1-c1ccc(F)cc1,-7,55*,6,-19,15,8,43*
COc1cc(/C=C2\SC(=S)N(CCC(=O)Nc3ccccc3)C2=O)cc(OC)c1OC,6,-23,7,14,5,13,·
COc1ccc2cc3cc(C(=O)NCCc4ccc(OC)c(OC)c4)oc3nc2c1,-3,67*,3,-3,41,-20,44*
COc1ccc(N2CC(C(=O)N/N=C/c3ccccc3)CC2=O)cc1 (stereo not drawn),-4,2,-8,10,13,25,·
CCC(NC(=O)NCc1ccc2c(c1)OCO2)(C(F)(F)F)C(F)(F)F,0,·,-8,14,17,23,·
COc1ccc2cc3cc(C(=O)N(C)C4CCCCC4)oc3nc2c1,-136,·,-69,-213,-135,7,·
Cc1ccc(-n2[nH]c(C)c(C=Nc3ccc(S(=O)(=O)Nc4nccs4)cc3)c2=O)cc1C,-10,·,-7,15,-11,-17,·
COCCNc1nc(NCc2ccc(NC(C)=O)cc2)c2sc(-c3ccccc3)cc2n1,·,53*,·,·,32,·,123*
COc1cc2c(cc1[N+](=O)[O-])-c1ccc([N+](=O)[O-])cc1C2=NNC(N)=S,·,52*,·,·,-17,·,42*
CC(=O)OCC(=O)[C@@]12OC3(CCCC3)O[C@@H]1C[C@H]1[C@@H]3CCC4=CC(=O)C=C[C@]4(C)[C@@]3(F)[C@@H](O)C[C@@]12C,12,57*,31,2,27,14,64*
COc1ccc(C(=O)Nc2ccc(N3CCN(C(=O)c4cccs4)CC3)cc2)cc1Br,15,·,20,-34,-14,-15,·
Cc1ccc(NC(=O)c2[nH]cnc2C(=O)NN)cc1,-4,2,-8,-13,-34,-65,·
COc1ccc(CN2CCN(C(=O)c3ccc(S(=O)(=O)N4CCCCCC4)cc3)CC2)cc1F,27,9,16,-30,19,·,·
SMILES,Jurkat NFkB inh,H9c2 TAG inh,Gli-Sufu block,697 NFkB inh,Shn3 inh set2,aSyn 5UTR inh,H9c2 TAG conf
CCCNc1nc2c(c(=O)n(C)c(=O)n2C)n1CCc1ccccc1,18,·,32,-40,57,-17,·
O=C(NNC(=O)C12CC3CC(CC(O)(C3)C1)C2)c1ccccc1O,-7,-18,-12,-3,6,-1,·
Cc1ccc(/C=C/C(=O)c2ccc([N+](=O)[O-])o2)cc1,16,·,2,2,·,-34,·
COc1ccc(C(=O)Nc2sc3c(c2C(=O)NCc2ccco2)CCCC3)cc1OC,-15,66*,18,25,0,1,52*
CCOCCCN(C(=O)Cn1nnc2ccccc21)C(C(=O)NCc1ccco1)c1ccncc1 (stereo not drawn),·,12,1,·,-15,·,·
COc1nc(N/N=C/c2ccc(-c3ccccc3[N+](=O)[O-])o2)nc(N2CCOCC2)n1,-46,·,6,-48,-16,-105,·
O[C@H]1CN(CC2CCCCC2)[C@@H](c2ccc(Cl)cc2)C[C@@H]1n1cc(-c2ccc(F)cc2)nn1,·,51*,·,·,47,·,64*
CC(C)C[C@H](CO)N(Cc1ccccc1)S(=O)(=O)N(Cc1ccccc1)[C@@H](CO)CC(C)C,5,56*,11,-2,66,·,46*
O=C(CCC(=O)N1CCOc2ccc(Cl)cc21)NCCCN1CCC(Cc2ccccc2)CC1,12,90*,-11,2,-15,23,62*
CCOC(=O)C1CCCCN1C(=O)c1cc2ccc(OC)cc2c2cc(OC)c(OC)cc12 (stereo not drawn),·,54*,23,·,0,·,25
O=C(Nc1cccc(-c2csc(Nc3cccc(C(F)(F)F)c3)n2)c1)c1cc([N+](=O)[O-])cc(C(F)(F)F)c1,-5,58*,24,-6,28,-37,56*
COc1ccc(C#Cc2ccc3c(c2)O[C@@H](CN(C)C(=O)Nc2cccc(OC)c2)[C@H](C)CN([C@@H](C)CO)S3(=O)=O)cc1,·,77*,·,·,49,·,82*
O=C(Nc1ccc(-c2csc(Nc3ccccc3)n2)cc1)c1cccc(C(F)(F)F)c1,13,75*,9,-53,33,4,83*
COc1cc(OC)c2c(-c3ccccc3)cc(=O)oc2c1C(CCN1CCCCC1)c1ccc(N(C)C)cc1 (stereo not drawn),25,68*,20,2,-11,-5,55*
Cc1cccc(NC(=O)c2ccc([N+](=O)[O-])o2)c1C,17,71*,-9,5,-22,-49,62*
COc1ccc(NC(=O)CSCC(=O)NCc2ccco2)cc1,9,6,-3,14,-12,-4,·
Cc1ccn2c(=O)nc(SCC(=O)c3ccc(Cl)cc3)nc2c1,-25,5,-5,-52,-17,-26,·
CCOC(=O)N1CCN(S(=O)(=O)c2ccc(C(=O)Nc3sc4c(c3C#N)CC(C)(C)NC4(C)C)cc2)CC1,5,5,3,-5,-10,-18,·
Cc1ccc2c(c1)-c1c(cnn1CC(=O)Nc1ccccc1N1CCN(C)CC1)CO2,-9,53*,2,4,-33,-19,51*
CSc1ccc2c(c1)N(CCC1CCCCN1C)c1ccccc1S2 (stereo not drawn),24,85*,12,17,-6,110*,59*
